# Assay outcomes from PubChem BioAssay.
# ALDH1A1 inh: inhibitors of human aldehyde dehydrogenase 1A1 | P00352 | Purified ALDH1A1, NADH fluorescence, propionaldehyde substrate | Potency, µM (titrated, usually from 75.3 µM), inactives show top-dose activity, negative = inhibition, hits mostly inhibitors | actives 7.3% (n = 220,000);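 note: potency is the fitted concentration of half-maximal effect; plate controls were no enzyme wells and a reference inhibitor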
# HPGD inh: inhibitors of human 15-hydroxyprostaglandin dehydrogenase (HPGD); actives 4.3% (n = 150,000); P15428; Potency, µM, for inactives: at the highest dose activity change, negative = inhibition, most hits filed as inhibitors; AID 894; purified HPGD, NADH fluorescence kinetic, PGE2 substrate; note: potency is the fitted concentration of half-maximal effect
# Target sequence (P15428 whole entry, looked up): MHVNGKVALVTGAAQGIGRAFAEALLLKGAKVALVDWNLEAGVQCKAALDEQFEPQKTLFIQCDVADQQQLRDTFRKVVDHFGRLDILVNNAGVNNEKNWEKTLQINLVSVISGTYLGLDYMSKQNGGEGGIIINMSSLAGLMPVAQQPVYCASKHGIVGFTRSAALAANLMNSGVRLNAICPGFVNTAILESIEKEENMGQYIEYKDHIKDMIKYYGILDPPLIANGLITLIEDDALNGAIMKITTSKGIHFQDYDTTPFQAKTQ
#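 20 nM HPGD preincubated 15 min at room temperature with compound in 50 mM Tris-HCl pH 8, 0.01% Tween 20. Started with 1 mM NAD+ and 30 uM prostaglandin E2; NADH fluorescence (360/450 nm) read 5 times over 30-s intervals, last minus first.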
# KDM4E inh: JMJD2E (human) inhibition. B2RXH2. JMJD2E catalytic domain, FDH-coupled NADH fluorescence (FDH is formaldehyde dehydrogenase). Potency, µM (doses to about 57.1 µM), inactives show at the highest dose activity change, negative = inhibition, hits mostly inhibitors. actives 1.6% (n = 230,000). AID 2147;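 note: potency is the fitted concentration of half-maximal effect; 0% = wells with enzyme and -100% = buffer wells without enzyme; nearly all actives have a fitted effect of over 50% in size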
# Target sequence (B2RXH2 1-337 limits assumed): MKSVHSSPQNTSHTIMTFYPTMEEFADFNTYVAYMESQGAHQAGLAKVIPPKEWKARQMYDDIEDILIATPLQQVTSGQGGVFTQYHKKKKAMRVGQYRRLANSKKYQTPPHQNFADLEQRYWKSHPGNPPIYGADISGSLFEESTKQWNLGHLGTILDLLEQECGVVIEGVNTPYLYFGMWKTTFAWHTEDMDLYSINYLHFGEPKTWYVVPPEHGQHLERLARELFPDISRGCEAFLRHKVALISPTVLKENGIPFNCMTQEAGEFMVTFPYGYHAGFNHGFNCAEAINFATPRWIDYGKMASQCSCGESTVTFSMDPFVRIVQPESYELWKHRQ
# PNC inhibitor: inhibitors of perinucleolar compartment assembly; PC3M PTB-GFP, PNC prevalence imaging, 16 h; hits give low values; AID 2417; actives 3.1% (n = 140,000); activity change (PNC), negative = inhibition, % at 10 µM;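 active = readout at or below -70, meaning at least 70% loss of cells showing the perinucleolar compartment, a nuclear body marking cancer cells; inconclusive = readout between -30 and a set limit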;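 note: plate controls were DMSO wells for no effect and camptothecin positive control wells for full effect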
#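 Compounds are pinned in duplicate onto adhered PC3M cells stably expressing GFP-tagged PTB and incubated 16 h at 37 C. Cells are then fixed, nuclei stained with Hoechst, and PNC-positive cells counted.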
# * = called active by the depositor; ? = inconclusive; . = no result shown; [ ] = remark or other dose. Compounds with a hit are over-represented: about 11% of the library has one in this group of screens. Unless noted, calls come from the whole dose curve; as a rule, active = well fitted inhibition curve with a large enough effect (not every such curve was filed as active); inconclusive = small, poorly fitted or top-dose-only effect, or another doubt; inactive = no such curve, though single readings can be large or run the other way. Unless noted, % is set by controls: 0 for no effect and ±100 for the full control effect.
SMILES,ALDH1A1 inh,HPGD inh,KDM4E inh,PNC inhibitor
COc1ccc(CN2CCCC(C(=O)c3cccc(OC(C)C)c3)C2)cc1Cn1cccn1 (centres undefined),5%,.,-29%,.
C=CCN(CC=C)C(=O)c1cc2ccccc2c(=O)o1,?,?,-1%,32
CCn1nc(C)c(NS(=O)(=O)c2ccccc2)c1C,-5%,-8%,0%,-105*
O=S(=O)(O)CCCc1cccc2ccccc12,-1%[13.5 µM],-4%,.,.
COc1c(C)cc(C(=O)C2CCCN(C(=O)CCCn3cncn3)C2)cc1C (centres undefined),.,.,-3%,.
CCOC(=O)c1cc(=O)c2ccc(OCC(=O)Nc3ccc(F)cc3)cc2o1,.,.,-1%,.
O=S(=O)(c1cnc(Cl)c(Cl)c1)N1CCN(c2ncccn2)CC1,0.79µM*,.,21%,.
O=C(Nc1ccc(S(=O)(=O)Nc2ncccn2)cc1)c1ccc(S(=O)(=O)N2CCCC2)cc1,25µM*,.,1%,.
O=C(c1ccc(F)cc1)N1CCN=C1c1ccccc1,-3%,-6%,12%,-96*
Cc1nn(C)c(C)c1NS(=O)(=O)c1ccccc1,4%,-2%,2%,-6
Cc1cc(N2CCOCC2)nc(SCC(=O)c2ccc(Cl)cc2)n1,4%,-15%,10%,35
CC(=O)OC1C=C[C@]2(C)C(CC(OC(C)=O)[C@@]3(C)C4=CC(=O)OC(c5ccoc5)[C@]4(C)CCC23)C1(C)C (some centres undefined),2%,-7%,0%,.
COc1ccc(C2=NN(C(C#N)c3ccc(OC)cc3)C(c3ccccc3)C2)cc1 (centres undefined),22µM*,-6%,?,14
Cc1cc(C)nc(SCNC(=O)c2ccc(Cl)cc2)n1,4%,28µM*,4%,-18
COc1cc(NC(=O)Cn2nc(-c3ccc(F)cc3)ccc2=O)ccc1-n1cnnn1,?,.,1%,.
CN(C)c1ccnc(NCc2ccccc2)c1C#N,?,14µM*,?,?
Cc1noc(C)c1-c1nccc(NC2CC2)n1,-4%,.,.,.
N=c1n(CC(=O)c2ccc([N+](=O)[O-])cc2)c2ccccc2n1Cc1ccccc1,-11%,-5%,?,-9
Cc1ccc(N2C(=O)NC(NC(=O)C3CC3)(C(F)(F)F)C2=O)cc1 (centres undefined),9%,-13%,6%,-100*
COc1ccc(C2NC(=O)NC(O)(C(F)(F)F)C2C(=O)c2ccc(F)cc2)cc1 (centres undefined),?,-1%,-6%,-1
O=C(CSC1=NC(=O)C(Cc2ccccc2)C(=O)N1)Nc1ncccn1 (centres undefined),0%,.,-5%,?
COc1ccccc1CN1CCCC2(CCN(S(C)(=O)=O)CC2)C1,11%,0%,.,.
COC(=O)c1sccc1NS(=O)(=O)c1ccc(OC)cc1,-3%,20µM*,-3%,13
Cc1nn(-c2ccccc2)c(NC(=O)c2cccs2)c(-c2ccccc2Cl)c1=O,.,.,15%,.
NS(=O)(=O)c1ccc(NC(=S)NC(=O)c2ccc(-c3ccccc3)cc2)cc1,2µM*,-29%,-1%,48
SMILES,ALDH1A1 inh,HPGD inh,KDM4E inh,PNC inhibitor
COc1ccc(CCNC(=O)/C(C#N)=C/c2cccc(OCc3ccccc3)c2)cc1OC,-12%,-17%,-16%,59
CCc1ccc(Nc2nnc(SCC(=O)Nc3cccc(S(=O)(=O)NC4=NCCCCC4)c3)s2)cc1,18µM*,?,-19%,0
CCC(C)NC(=O)CCNS(=O)(=O)c1ccc(Br)cc1 (centres undefined),1%,0%,3%,-90*
CCCCCCn1c(SCCCC)nc2c1c(=O)[nH]c(=O)n2C,-10%,-11%,12%,10
COCc1cc(S(=O)c2ccc(Cl)cc2)nc(C)n1 (centres undefined),18µM*,.,-14%,.
COc1ncc2ncc(=O)n(C)c2n1,-8%,-16%,.,.
O=C(COC(=O)CCSc1ccccc1)NCc1ccccc1Cl,7%,18µM*,2%,29
NC(=S)N/N=C/c1ccccc1[N+](=O)[O-],22µM*,.,-28%,.
CCN(CC)N=Nc1ccc(S(N)(=O)=O)cc1,3%,.,5%,.
CC(C1CC2CCC1C2)n1c(-c2ccco2)n[nH]c1=S (centres undefined),14µM*,.,?,.
COc1ccc(S(=O)(=O)NCCSCc2cccs2)cc1,1µM*,-3%,2%,5
O=C(CCc1ccc(O)c(O)c1)NNC(=S)NCCc1ccccc1,-5%,-10%,-3%,?
CC(=O)[C@H]1CC[C@H]2[C@@H]3C=CC4=CC(=O)CC[C@@]4(C)[C@H]3CC[C@]12C,?,-7%,3%[25.5 µM],.
COc1cc(S(=O)(=O)N2CCOCC2)cc(C(=O)c2nccn2C)c1OC,1%,-1%,3%,-88*
O=C(NCc1nnc(SCC(=O)N2CCC(Cc3ccccc3)CC2)o1)c1ccccc1F,8.9µM*,-9%,-3%,-27
CC(=O)Nc1ccc(C(=O)NCC(=O)OCc2c(F)cccc2Cl)cc1,11%,.,-7%,.
COc1ccc2c(C(=O)CN3CCSCC3)c[nH]c2c1,28µM*,.,?,.
O=C(Nc1ccc2c(c1)OCCO2)N1CCN(c2ccc(F)cc2)CC1,2%,-7%,2%,-112*
CCCc1[nH]n(-c2ccc([N+](=O)[O-])cc2)c(=O)c1C=NCCc1ccc(OC)c(OC)c1,1.8µM*,.,0%,.
COc1ccc(CNc2cc(-c3cccc(NS(C)(=O)=O)c3)ncn2)c(OC)c1,19%,.,.,.
CCN(CC)CCCN1C=C2C(=O)C(C)(OC(=O)CCc3ccccc3)C(=O)C=C2C=C1c1ccc(C#N)cc1 (centres undefined),-2%[13.5 µM],-19%,?,.
CCCNC(=O)C1CCN(c2cc(-c3ccccc3)nc3ncnn23)CC1,4%,.,?,.
C=CC1=C2C=C(C3CC3)N(C3CCCCC3)C=C2C(=O)C(C)(OC(=O)c2ccco2)C1=O (centres undefined),1%[13.5 µM],-2%,-15%[11.4 µM],.
COc1cc(C2C3C(=O)N(Cc4ccccc4)C(=O)C3ON2c2ccccc2)cc(OC)c1O (centres undefined),?,-22%,?,-1
O=C(N/N=C/c1ccc[nH]1)c1cc(-c2ccc(Cl)cc2)nc2ccccc12,3%,.,-27%,.
SMILES,ALDH1A1 inh,HPGD inh,KDM4E inh,PNC inhibitor
O=C(c1cccc2ccccc12)N1CCN(CC2CC=CCC2)CC1 (centres undefined),?,2%,?,-24
COCCN1C(=O)c2ccccc2C(C(=O)N2CCN(c3ccccn3)CC2)C1c1ccc(F)cc1 (centres undefined),0%,-23%,?,-100*
COc1ccc(CNc2ccc(-c3ccc(OC)cc3)nn2)cc1,2%,-11%,3%,-88*
N#C/C(=C\c1ccco1)Sc1nc2ccccc2s1,13µM*,10µM*,-21%,-4
O=C(Cn1nc(C(F)(F)F)c2c1CCC2)NCc1ccc(Cl)cc1,11%,-8%,5%,-14
Cc1cc2c(=O)n(Cc3ccco3)c(SCC(=O)N3CCCc4ccccc43)nc2s1,11µM*,-12%,-2%,-5
CC1=CS/C(=C(/C#N)C(=O)N2CCCCC2)N1c1ccccc1,?,-9%,5%,14
CCCCCCCCCc1nc2sc3c(c2c(=O)n1NC(=O)c1ccccc1[N+](=O)[O-])CC(C)(C)OC3,1.4µM*,-9%,1%,25
O=Cc1[nH]c2ccccc2c1N(C(=O)CCl)c1ccc([N+](=O)[O-])cc1,7.9µM*,.,-5%,.
COc1ccc(C2CC(=O)C(CS(=O)(=O)c3ccccc3)C(=O)C2)cc1 (centres undefined),7.9µM*,.,132%,.
O=C(CCS(=O)(=O)c1cccc2nsnc12)N1CCN(C(=O)c2ccco2)CC1,25µM*,-8%,-4%,-3
COc1cc(C(=S)N2CCOCC2)cc(OC)c1OC(=O)Cc1ccc(F)cc1,28µM*,16µM*,5%,-5
